This note sets out measurements from PubChem BioAssay (NCI).

Assay in all cases: NCI-60 one-dose screen, 48 h (100 = growth as untreated, 0 = no growth, -100 = all killed)
Details in all cases: 10 µM unless noted

The test system of assay [1] is EKVX NSCLC.
The test system of assay [2] is SN12C renal.
In assay [3] the test system is UO-31 renal.
Assay [4] has as its system TK-10 renal.
The subject of assay [5] is ACHN renal.
Assay [6] relates to CAKI-1 renal.
Assay [7] deals with A498 renal.
Assay [8] has as its system MOLT-4 leukemia.
For assay [9], the system named is SR leukemia.
Assay [10] deals with OVCAR-8 ovarian.
Assay [11] has as its system OVCAR-5 ovarian.
The test system of assay [12] is OVCAR-4 ovarian.
Assay [13] deals with SK-OV-3 ovarian.
The test system of assay [14] is IGROV1 ovarian.
Assay [15] concerns OVCAR-3 ovarian.
In assay [16] the test system is HS 578T breast.
Assay [17] concerns NCI/ADR-RES ovarian.
For assay [18], the system named is CCRF-CEM leukemia.
Assay [19] deals with RPMI-8226 leukemia.

This is part of a sample that, as a whole, favours compounds with a hit. Of some 83,000 tested, about 20% had one in any assay.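 The test compound was applied at a single concentration to cells in 96-well plates for 48 hours, and percent growth was recorded.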 Unmarked numbers belong to inactive results. The source made the active and inactive calls. Rule for the calls: active = growth percent below 10; inactive = the rest.

As to `CC(C)(C)OC(=O)N1Cc2cc3ccccc3nc2C1CO` (centres undefined), the growth in assay [1] was 92.9%; in [2], 98.9%; in assay [3] it was 87%; in assay [4], 106%; in [5] it was 111%; in [6], 53.2%. The growth in assay [7] is 97.1%; in [8] it was 128%; in [9], 137%; in assay [10] it was 92.2%; in [11], 110%; in assay [12], 96%. Further, the growth in [13] was 119%; in assay [14], 92.7%; in assay [15], 101%; in [16], 102%; in assay [17], 106%.

On to `C=C(C=O)[C@@H]1CC=C(C=O)CC1`, for which the growth is 2.06% (active) in assay [1]; -14.1% (active) in assay [2]; -41.7% (active) in assay [3]; -42.2% (active) in assay [4]; -54.9% (active) in assay [5]; -31.7% (active) in [6]. In addition, the growth is 81.7% in assay [7]; -52.7% (active) in [18]; -40.8% (active) in [8]; -6.52% (active) in assay [9]; -36.6% (active) in assay [19]; -54.5% (active) in assay [11]. The growth in assay [12] is 10.5%; in [13], 0.713% (active); in assay [14], -24.5% (active); in assay [15], -19.7% (active); in assay [17], 3.97% (active).

For `CNC(=O)c1cc(Oc2ccc3nc(NC(=O)Nc4cc(C(F)(F)F)cc(C(F)(F)F)c4)sc3c2)ccn1`, the growth was -18.7% (active) in assay [1]; -54.8% (active) in assay [4]; -52.9% (active) in assay [5]; -17.6% (active) in [6]; -58.8% (active) in assay [7]; 7.33% (active) in assay [18]. For the same compound, the growth was 0.825% (active) in assay [8]; -27.6% (active) in [9]; -14.1% (active) in assay [19]; -68.2% (active) in assay [10]; -26.1% (active) in assay [11]; -77.2% (active) in assay [12]. For the same compound, the growth in [13] is -58% (active); in [14] it was -48.5% (active); in [15] it was -76.5% (active); in [16] it was -20.4% (active); in [17], -38.2% (active).

As to `O=C1C2=C(CCN(Cc3ccccc3)C2)N2CCN=C2N1Cc1ccc(F)cc1F`, the growth in [1] is 30.2%; in [2] it was 28.8%; in [4], 44.8%; in assay [5] it was 35.6%; in [6] it was 32.9%; in assay [7], 14.6%. The growth in assay [8] was 74.1%; in assay [9], 55.5%; in assay [19], 19.3%; in [10], 17.4%; in assay [11] it was 56.4%; in [12], -2.31% (active). The growth in assay [13] was 27.8%; in assay [14] it was 47.5%; in [15], 26.8%; in assay [16], 45.8%; in assay [17] it was 20.1%.

Take `CCNCCNc1cc(-c2ccc(C(=O)OC)cc2)c(C#N)c2nc3ccccc3n12`: the growth in assay [1] is 84.8%; in assay [2], 67.4%; in assay [3] it was -11.3% (active); in [4], 87.3%; in [5] it was 36.4%; in assay [6], 58.2%. In addition, the growth in [7] is 81.9%; in assay [8], 28.3%; in assay [9], -7.47% (active); in assay [19], 20.8%; in [10] it was 31.5%; in assay [11], 102%. Moreover, the growth in assay [12] was -19.2% (active); in [13] it was 81.7%; in assay [14], 53.5%; in assay [15] it was -57% (active); in assay [16] it was 59.3%; in assay [17], 57%.

For `CN(C)c1ccc(C#Cc2c(F)cccc2Cl)cc1`, the growth in [1] was 63.5%; in [2] it was 82.2%; in [3] it was 41.2%; in [4], 96.8%; in assay [5], 83.5%; in assay [6], 82.4%. Also, the growth in assay [7] was 42.6%; in assay [18] it was 88.6%; in assay [8] it was 89.4%; in assay [9], 94.3%; in [19], 91.3%; in assay [11], 99.2%. Moreover, the growth in [13] is 79%; in [14], 47.2%; in assay [15], 90.6%; in assay [16] it was 94.5%; in assay [17], 85.3%.

For `CN(C)c1ccc2cc(-c3ccc(Cl)c(Cl)c3)c(N)nc2c1`, the growth in [1] was 26.3%; in [2], 40.9%; in assay [3], 33.2%; in assay [4], 27.9%; in assay [5], 52.3%; in [6], 39.5%. In addition, the growth was 58% in [18]; 31% in assay [8]; -29% (active) in [9]; 13.3% in assay [19]; 21% in assay [10]; 55.4% in [11]. The growth is 9.09% (active) in assay [12]; 60.4% in assay [13]; 42% in [14]; 31% in assay [15]; 62.4% in [16]; 15.9% in assay [17].

`CN(C)c1ccc(/C=C2\C=C(c3ccccc3)N(CCc3ccccc3)C2=O)cc1`: the growth in [1] is 46.9%; in [3] it was 61%; in assay [4], 88.7%; in [5] it was 57.6%; in [6] it was 76.9%; in assay [7] it was 72.8%. The growth in assay [18] was 102%; in assay [8], 86.5%; in assay [9], 23.5%; in assay [19], 93%; in assay [10], 11.7%; in assay [11], 98.7%. Also, the growth is -11.6% (active) in [12]; 60.9% in [13]; 70.2% in assay [14]; 62.3% in assay [15]; 19.1% in [16]; 48.6% in assay [17].
